In the library only some 11% were active in any assay of this set; here they are far more common.
IMPase Li inh: cell-permeable IMPase inhibitors with lithium potentiation | CHO-M1 cells, IP1 TR-FRET (IP-One), carbachol + lithium | Potency, µM (titrated, usually from 59.4 µM), without a hit: at the highest dose activity, negative = IMPase inhibition, actives largely listed as inhibitors | 0.35% of 210,000 active;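 further: IP1 builds up when IMPase is blocked and the TR-FRET signal falls; potency means the concentration at half of the fitted maximal effect; plate controls were basal vehicle for no effect and high inhibitor control for full effect; nearly all actives have a fitted effect of over 50% in size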
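Test compounds were applied to CHO-M1 cells previously cultured for 16–30 h at 2000 per well. A small lithium amount accompanied them; after 30 min at 37C, IP1 was quantified by TR-FRET.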
HPGD block: inhibitors of human 15-hydroxyprostaglandin dehydrogenase (HPGD); AID 894; purified HPGD, NADH fluorescence kinetic, PGE2 substrate; Potency, µM, inactives show at the top dose activity change, negative = inhibition, hits mostly inhibitors; P15428; 4.3% of 150,000 active; active means well fitted inhibition curve with a large enough effect, not every such curve was filed as active; inconclusive means small, poorly fitted or top-dose-only effect, or another doubt; inactive means no such curve, though single readings can be large or run the other way; further: potency means the concentration at half of the fitted maximal effect
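20 nM HPGD preincubated 15 min at room temperature with compound in 50 mM Tris-HCl pH 8, 0.01% Tween 20. Started with 1 mM NAD+ and 30 uM prostaglandin E2; NADH fluorescence (360/450 nm) read 5 times over 30-s intervals, last minus first.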
PNC assembly inh: inhibitors of perinucleolar compartment assembly; PC3M PTB-GFP, PNC prevalence imaging, 16 h; stronger effect = lower value; activity change (PNC), negative = inhibition, % at 10 µM; 3.1% of 140,000 active; AID 2417;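 active means readout at or below -70, meaning at least 70% loss of cells showing the perinucleolar compartment, a nuclear body marking cancer cells; inconclusive means readout between -30 and a set limit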;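 further: plate controls were DMSO wells for no effect and camptothecin positive control wells for full effect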
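Compounds are pinned in duplicate onto adhered PC3M cells stably expressing GFP-tagged PTB and incubated 16 h at 37 C. Cells are then fixed, nuclei stained with Hoechst, and PNC-positive cells counted.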
ALDH1A1 inh: inhibitors of human aldehyde dehydrogenase 1A1; P00352; Purified ALDH1A1, NADH fluorescence, propionaldehyde substrate; Potency, µM (top dose mostly 75.3 µM), for inactives: top-dose activity, negative = inhibition, most hits filed as inhibitors; 7.3% of 220,000 active; active means well fitted inhibition curve with a large enough effect, not every such curve was filed as active; inconclusive means small, poorly fitted or top-dose-only effect, or another doubt; inactive means no such curve, though single readings can be large or run the other way;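 further: potency means the concentration at half of the fitted maximal effect; plate controls were no enzyme wells and a reference inhibitor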
Target sequence (P00352 whole entry, looked up): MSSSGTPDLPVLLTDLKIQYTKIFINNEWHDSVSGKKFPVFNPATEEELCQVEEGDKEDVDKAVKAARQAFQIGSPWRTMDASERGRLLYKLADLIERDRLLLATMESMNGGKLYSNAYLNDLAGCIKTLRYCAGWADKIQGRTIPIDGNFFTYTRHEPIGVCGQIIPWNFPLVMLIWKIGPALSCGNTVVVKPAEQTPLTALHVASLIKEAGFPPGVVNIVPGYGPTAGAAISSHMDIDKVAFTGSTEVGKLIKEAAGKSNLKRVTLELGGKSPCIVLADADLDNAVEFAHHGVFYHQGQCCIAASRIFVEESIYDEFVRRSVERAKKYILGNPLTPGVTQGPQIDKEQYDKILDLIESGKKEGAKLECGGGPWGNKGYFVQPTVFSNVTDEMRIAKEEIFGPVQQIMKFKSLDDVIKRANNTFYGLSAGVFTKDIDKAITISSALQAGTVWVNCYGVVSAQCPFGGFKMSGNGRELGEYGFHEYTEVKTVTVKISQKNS
IMPase inh: membrane-permeable compound that blocks inositol monophosphatase; P97697; CHO-M1 cells, IP1 accumulation, HTRF TR-FRET ratio; inhibition (IP1 accumulation), % at 46.1 µM; 120,000 tested, under 10 active; active means well fitted curve in the direction sought with a large enough effect in the signal ratio, not every such curve was filed as active; inconclusive means small, poorly fitted or top-dose-only effect, or a change in a side signal; inactive means no such curve, though single readings can be large or run the other way; the % refers to the signal ratio;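 further: cells stimulated with carbachol in lithium chloride buffer; plate controls were DMSO basal wells for no effect and reference inhibitor wells for full effect; higher means more IMPase inhibition seen as more IP1 and lower FRET ratio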
Target sequence (P97697 whole entry, looked up): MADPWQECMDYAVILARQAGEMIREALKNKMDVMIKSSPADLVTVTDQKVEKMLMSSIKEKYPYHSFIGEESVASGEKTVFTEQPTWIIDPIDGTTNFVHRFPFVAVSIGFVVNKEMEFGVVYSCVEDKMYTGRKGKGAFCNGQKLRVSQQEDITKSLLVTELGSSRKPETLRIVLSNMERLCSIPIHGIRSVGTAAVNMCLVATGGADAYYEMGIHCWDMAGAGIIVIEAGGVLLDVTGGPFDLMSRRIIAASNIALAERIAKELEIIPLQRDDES
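CHO-M1, 2000 cells/well, cultured 16–30 h; cpd up to 46 uM; carbachol (50 uM solution, stimulation buffer w/ 50 mM LiCl, pH 7.4), 30 min 37C; IP-One TR-FRET, 10 min RT; Ex 320/Em 665, 620; Hill-fit AC50.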
ALOX12 inhib: 12-hLO (ALOX12) enzyme inhibition; purified 12-hLO, xylenol orange hydroperoxide absorbance; AID 1452; P18054; Potency, µM (series often up to 57.1 µM), without a hit: at the top dose activity change, negative = inhibition, actives largely listed as inhibitors; 0.12% of 150,000 active; further: potency means the concentration at half of the fitted maximal effect; nearly all actives have a fitted effect of over 55% in size
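Hydroperoxide output read as Fe(III)-xylenol orange absorbance, 573-to-405 nm ratio, after 30 min reaction with 40 uM arachidonic acid. Enzyme: 150 nM purified human 12hLO, 15 min compound preincubation; 25 mM Hepes pH 7.0, room temperature.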
An asterisk follows results filed as active; [ ] = remark or other dose. Unless noted, the call rests on the fitted dose curve; in most records, active means well fitted curve in the direction sought with a large enough effect; inconclusive means small, poorly fitted or top-dose-only effect, or another doubt; inactive means no such curve, though single readings can be large; an effect the other way counts as inactive or inconclusive. Unless noted, on the % scale 0 is the no-effect control and ±100 the full control effect.

How did CCN(Cc1ccccc1)Cc1c(O)ccc2c(=O)c(-c3ccccc3OC)c(C(F)(F)F)oc12 do in these assays?
IMPase inh: 1.4

What do the screens show for `COc1ccccc1/C=C/C=N/n1c(COc2ccccc2)n[nH]c1=S`?
IMPase Li inh: -4.5%[38.3 µM]; HPGD block: inconclusive; PNC assembly inh: 10.2; ALDH1A1 inh: inconclusive; IMPase inh: 4.1; ALOX12 inhib: -10.0%

Results for Cc1cc(C)n(S(=O)(=O)c2ccc(C(C)(C)C)cc2)n1 ?
IMPase Li inh: 2.3%[38.3 µM]; HPGD block: 20µM*; PNC assembly inh: inconclusive; ALDH1A1 inh: 12.6µM*; IMPase inh: 0.2; ALOX12 inhib: -4.3%

Results for O=C(Oc1ccccc1)N1CCC2(CC1)CCN(c1ccccn1)CC2 ?
IMPase Li inh: 24.3%; HPGD block: -15.3%; ALDH1A1 inh: inconclusive; ALOX12 inhib: -13.8%

Results for BrC(/C=N/Nc1nc(N2CCOCC2)nc(N2CCOCC2)n1)=C/c1ccccc1 ?
IMPase Li inh: 14.2%[38.3 µM]; HPGD block: 15.8µM*; PNC assembly inh: -95.6*; ALDH1A1 inh: inconclusive; IMPase inh: 4.8; ALOX12 inhib: 2.4%

What do the screens show for `O=C1CC(c2nnc(Cc3ccc(F)cc3)o2)CN1c1ccccc1` (configuration not stated)?
IMPase inh: 7.1

How did c1cnc2ccc(C(c3nnnn3C3CCCCC3)N3CCCCC3)cc2c1 (configuration not stated) do in these assays?
IMPase Li inh: 14.1%; HPGD block: -12.5%; PNC assembly inh: -100.0*; ALDH1A1 inh: inconclusive; IMPase inh: 1.5; ALOX12 inhib: -3.2%

Results for O=C(CC1Sc2ncnn2C1=O)Nc1ccc(Cl)cc1 (configuration not stated) ?
IMPase Li inh: 2.8%; ALDH1A1 inh: 7.94µM*

What do the screens show for `CCC(C)(C)NC(=O)C1CCN(c2nc(OC)nc(OC)n2)CC1`?
IMPase Li inh: -0.6%; ALDH1A1 inh: 8.6%

Results for CCOc1ccccc1-n1nnnc1SCc1nc2ccccc2s1 ?
IMPase Li inh: 25.5%[38.3 µM]; HPGD block: -13.1%; PNC assembly inh: 27.2; ALDH1A1 inh: 10µM*; IMPase inh: 3.6; ALOX12 inhib: -4.6%

What do the screens show for `CCC(=O)NC(=S)Nc1ccc(-c2nc3ccccc3s2)cc1`?
IMPase Li inh: 11.2µM*; HPGD block: -2.4%; PNC assembly inh: -7.4; ALDH1A1 inh: 0.1%; IMPase inh: 2.1; ALOX12 inhib: 1.0%

How did Cc1ccc2c(c1Br)/C(=N/N1C(=O)c3ccccc3C1=O)C(=O)N2 do in these assays?
IMPase Li inh: 4.5%[38.3 µM]; HPGD block: -12.2%; PNC assembly inh: 58.9; ALDH1A1 inh: 0.751µM*; IMPase inh: -0.4; ALOX12 inhib: -10.3%

What do the screens show for `Cc1cc(=O)oc2cc(OCc3nnc(-c4ccccc4Br)o3)ccc12`?
IMPase Li inh: 20.2%[38.3 µM]; HPGD block: inconclusive; PNC assembly inh: 13.1; ALDH1A1 inh: inconclusive; IMPase inh: 8.0; ALOX12 inhib: -2.4%

Results for CCOc1cc(C=O)cc(Br)c1OCC(=O)NCCc1ccccc1 ?
IMPase Li inh: 0.4%; ALDH1A1 inh: 6.31µM*

How did Cc1ccc(-c2cc(C(=O)NCC3CCCO3)no2)cc1 (configuration not stated) do in these assays?
IMPase Li inh: 13.6%[38.3 µM]; HPGD block: 14.1µM*; PNC assembly inh: -1.3; ALDH1A1 inh: inconclusive; IMPase inh: -15.4; ALOX12 inhib: 1.9%

What do the screens show for `COc1ccc(-c2csc(NC(=O)C3CCCO3)n2)cc1` (configuration not stated)?
IMPase Li inh: 1.4%[38.3 µM]; HPGD block: inconclusive; PNC assembly inh: -29.4; ALDH1A1 inh: 22.4µM*; IMPase inh: 3.8; ALOX12 inhib: -4.8%

Results for c1ccc2c(c1)CCC[C@@H]2C1=NCCN1 ?
IMPase Li inh: -2.7%; HPGD block: -5.3%; ALDH1A1 inh: 19.4%[20.9 µM]; IMPase inh: 3.8[20.6 µM]; ALOX12 inhib: 0.6%[25.6 µM]

What do the screens show for `CCOC(=O)C1=C(C)OC(N)=C(C#N)C1c1cccs1` (configuration not stated)?
IMPase Li inh: -11.3%; ALDH1A1 inh: inconclusive

What do the screens show for `O=C(CNC(=O)Cc1ccccc1)NCC(=O)OCC(=O)c1cccc2ccccc12`?
IMPase Li inh: 11.3%[38.3 µM]; HPGD block: -9.9%; PNC assembly inh: -16.4; ALDH1A1 inh: inconclusive; IMPase inh: 1.5; ALOX12 inhib: -0.8%

How did COC(=O)c1ccc(NC(=O)C2CCCO2)cc1 (configuration not stated) do in these assays?
IMPase Li inh: -19.8%[38.3 µM]; HPGD block: inconclusive; PNC assembly inh: -10.9; ALDH1A1 inh: -1.0%; IMPase inh: 9.1; ALOX12 inhib: -5.1%

What do the screens show for `Cn1c(-c2ccc3c(c2)OCO3)cnc1NCc1ccccc1`?
IMPase Li inh: 0.3%[38.3 µM]; HPGD block: 15.8µM*; PNC assembly inh: -21.3; ALDH1A1 inh: inconclusive; IMPase inh: 14.4; ALOX12 inhib: -2.2%

What do the screens show for `COCC(=O)N1CCC2(CCCN(c3ccc(-c4ccccc4)cc3)C2)CC1`?
IMPase Li inh: 20.1%; HPGD block: inconclusive; ALDH1A1 inh: inconclusive; ALOX12 inhib: -10.7%

Results for NC(N)=NC(N)=Nc1ccc(C(=O)O)cc1 ?
IMPase Li inh: 4.3%; HPGD block: -7.7%; ALDH1A1 inh: -15.3%[13.5 µM]; ALOX12 inhib: -0.7%[11.4 µM]

How did O=C(CSc1nnc(-c2cccnc2)n1C1CCCCC1)NC1CCCCC1 do in these assays?
IMPase Li inh: -4.3%[38.3 µM]; HPGD block: -18.8%; PNC assembly inh: 16.8; ALDH1A1 inh: 0.6%; IMPase inh: -2.5; ALOX12 inhib: -2.4%

Results for Clc1cccc(-c2ccc(C=Nc3ccc(N4CCOCC4)cc3)o2)c1Cl ?
IMPase Li inh: 0.1%; ALDH1A1 inh: 10µM*

What do the screens show for `Cc1cc(C)nc(N/N=C/c2ccco2)n1`?
IMPase Li inh: 27.1%[38.3 µM]; HPGD block: -2.9%; PNC assembly inh: -109.7*; ALDH1A1 inh: 4.0%; IMPase inh: -2.1; ALOX12 inhib: -0.5%

How did COc1ccc(CN(Cc2cc3ccc(C)cc3[nH]c2=O)Cc2nnnn2C2CCCC2)cc1 do in these assays?
IMPase Li inh: 23.4%[38.3 µM]; HPGD block: inconclusive; PNC assembly inh: inconclusive; ALDH1A1 inh: inconclusive; IMPase inh: 11.2; ALOX12 inhib: -26.2%

What do the screens show for `O=C(CCCOc1ccccc1)Nc1ccncc1`?
IMPase Li inh: 33.5%[38.3 µM]; HPGD block: -3.9%; PNC assembly inh: -23.4; ALDH1A1 inh: 3.0%; IMPase inh: 9.2; ALOX12 inhib: 7.3%

How did CC1SC(c2cccc(Cl)c2)NC1=O (configuration not stated) do in these assays?
IMPase Li inh: 13.2%[38.3 µM]; HPGD block: inconclusive; PNC assembly inh: -10.3; ALDH1A1 inh: 11.2µM*; IMPase inh: inconclusive; ALOX12 inhib: 2.1%

Screens deposited in PubChem BioAssay by National Center for Advancing Translational Sciences (NCATS).
